Bioassay records: PubChem BioAssay, National Center for Advancing Translational Sciences (NCATS)
Only some compounds are listed: those with a hit (about 16% of all), similar ones and a draw of the others.
DT40 TDP1 CPT: qHTS for Inhibitors of human tyrosyl-DNA phosphodiesterase 1 (TDP1): qHTS in cells in presence of CPT. AID 686979, 2013. Potency, µM (titrated, usually from 46.2 µM), for inactives: top-dose activity change, negative = growth inhibition, actives largely listed as inhibitors. actives 12% (n = 420,000). chicken DT40 Tdp1-/-;hTDP1 cells + 20 nM CPT, ATP luminescence, 48 h; note: potency is the fitted concentration of half-maximal effect; % is set by controls: 0 for no effect and ±100 for the full control effect; nearly all actives have a fitted effect of over 55% in size
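Cell growth measured by CellTiter-Glo luminescence after a minimum 48 h, 37 C compound exposure with 20 nM CPT in Tdp1-knockout DT40 cells stably expressing hTDP1, seeded 400/well; qHTS titration format.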
miR-21 act: qHTS Assay for Modulators of miRNAs and/orActivators of miR-21. Potency, µM (titrated, usually from 38.3 µM), without a hit: top-dose activity change, positive = activation, actives largely listed as activators. 340,000 tested, under 10 active. HeLa miR-21 FLuc reporter, luciferase, 48 h;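 note: % of control where 0% means no effect; miR-21 action dims this reporter so a rising signal means less miR-21 action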
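HeLa cells stably expressing CMV-driven firefly luciferase with a downstream miR-21 binding sequence, endogenously expressing miR-21, were treated with titrations (up to about 40uM final) for 48 hours at 37 degree Celsius. Luciferase luminescence was read after lysis.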
TDP1 inh: qHTS Assay for Inhibitors of Tyrosyl-DNA Phosphodiesterase (TDP1); recombinant TDP1, AlphaScreen DNA substrate cleavage; Potency, µM (top dose mostly 130 µM), for the others: top-dose activity change, negative = inhibition, actives largely listed as inhibitors; actives 0.28% (n = 350,000); AID 485290, 2010; note: potency is the fitted concentration of half-maximal effect; % is set by controls: 0 for no effect and ±100 for the full control effect; nearly all actives have a fitted effect of over 40% in size
Target sequence (Q9NUW8 whole entry, looked up): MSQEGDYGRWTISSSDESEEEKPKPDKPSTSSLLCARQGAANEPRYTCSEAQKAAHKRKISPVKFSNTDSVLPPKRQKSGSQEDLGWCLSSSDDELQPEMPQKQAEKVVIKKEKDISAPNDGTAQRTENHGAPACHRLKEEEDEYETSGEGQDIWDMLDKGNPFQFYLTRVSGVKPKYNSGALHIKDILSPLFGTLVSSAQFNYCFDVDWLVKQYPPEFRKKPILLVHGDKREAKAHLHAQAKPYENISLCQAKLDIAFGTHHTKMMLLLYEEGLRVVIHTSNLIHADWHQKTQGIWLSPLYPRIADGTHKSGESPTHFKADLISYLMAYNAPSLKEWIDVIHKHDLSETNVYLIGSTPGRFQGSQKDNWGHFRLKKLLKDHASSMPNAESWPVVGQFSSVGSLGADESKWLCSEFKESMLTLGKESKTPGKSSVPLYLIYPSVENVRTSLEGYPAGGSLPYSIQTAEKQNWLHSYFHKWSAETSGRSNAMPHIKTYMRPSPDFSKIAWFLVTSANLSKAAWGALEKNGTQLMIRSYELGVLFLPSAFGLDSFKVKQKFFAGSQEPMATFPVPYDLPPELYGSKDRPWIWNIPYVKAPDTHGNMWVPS
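Recombinant E. coli-expressed Tdp1 (1 nM) preincubated with compound 15 min at RT, then 5'-biotin/3'-phosphotyrosine-FITC DNA substrate (15 nM) added for 5 min. AlphaScreen beads (10 ug/ml) added, 10 min RT; tyrosine-FITC cleavage read as signal loss.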
DT40 TDP1 no CPT: qHTS for Inhibitors of human tyrosyl-DNA phosphodiesterase 1 (TDP1): qHTS in cells in absence of CPT; DT40 Tdp1-/- hTDP1 cells, no CPT, ATP luminescence, 48 h; Potency, µM (doses to about 46.2 µM), without a hit: at the highest dose activity change, negative = growth inhibition, actives largely listed as inhibitors; actives 15% (n = 420,000); AID 686978, 2013; note: potency is the fitted concentration of half-maximal effect; % is set by controls: 0 for no effect and ±100 for the full control effect; nearly all actives have a fitted effect of over 55% in size
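Growth kinetics read by CellTiter-Glo luminescence after ≥48 hr at 37 °C. Cells: DT40 Tdp1-/- stably carrying human TDP1, 400 per well, compound exposure in the absence of CPT (DMSO vehicle).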
uPA generation: qHTS for Inhibitors of Cell Surface uPA Generation; AID 540303, 2011; Potency, µM (series often up to 38.3 µM), inactives show at the highest dose activity change, negative = inhibition, actives largely listed as inhibitors; cell surface uPA generation assay, qHTS; actives 0.31% (n = 330,000); active = well fitted inhibition curve with a large enough effect; inconclusive = small, poorly fitted or top-dose-only effect; inactive = no such curve, though single readings can be large or run the other way; tested in mouse RAW 264.7 cells; note: potency is the fitted concentration of half-maximal effect; % is set by controls: 0 for no effect and ±100 for the full control effect; nearly all actives have a fitted effect of over 55% in size
Numbers without * were called inactive; ? = inconclusive; · = no result given; [ ] = dose if it differs, or a comment. Unless noted, calls come from the whole dose curve; as a rule, active = well fitted curve in the direction sought with a large enough effect; inconclusive = small, poorly fitted or top-dose-only effect, or another doubt; inactive = no such curve, though single readings can be large; an effect the other way counts as inactive or inconclusive.

SMILES	DT40 TDP1 CPT	miR-21 act	TDP1 inh	DT40 TDP1 no CPT	uPA generation
COc1cc(CN(C)C)cc(C=O)c1O	3%	1%	-10%	-11%	-6%
NC(=NCCc1ccccc1)c1cccc([N+](=O)[O-])c1	-14%	-13%	·	11%	-1%
Cc1cc(C)cc(NC(=S)NCc2ccc3[nH]c4c(c3c2)CCCC4)c1	?	11%	11%	16µM*	8%
Cc1cc(C)n2c(Nc3ccc4c(c3)OCCO4)c(CC(C)C)nc2n1	21µM*	·	·	12µM*	·
Cc1onc(-c2ccccc2)c1C(=O)Nc1ccc(Br)cc1Cl	6%	0%	-1%	-2%	-3%
COC(=O)c1cc(OC)c(OC)cc1NC(=O)c1ccc(C)cc1	?	1%	0%	?	1%
CC(C)(C)c1ccc(C(=O)Cn2nc(C(=O)O)c3ccccc3c2=O)cc1	?	-1%	4%	?	11%
CCOc1ccc(NC(=O)Nc2cc(-c3ccccc3)sc2C(=O)OC)cc1	?	1%	-6%	?	11%
O=C(C[C@@H]1C/C=C\C[C@H](NC(=O)OCC2c3ccccc3-c3ccccc32)C(=O)OC[C@H]2CCCN2C1=O)N[C@@H](CO)Cc1ccccc1	4.6µM*	·	3%	4.6µM*	-17%
COCCCNc1nc2c(c(=O)n(Cc3ccc(F)cc3)c(=O)n2C)n1C	-5%	1%	·	-4%	8%
COc1cccc(N2CCN(C(=O)Cn3ncc4c(=O)oc5ccccc5c43)CC2)c1	16µM*	0%	4%	18µM*	·
CC1=NN(c2ccc(C)cc2)C(=O)/C1=C\C=C\c1ccccc1	12µM*	2%	1%	9.2µM*	3%
CCCCCNC(=O)c1ccc2c(c1)nc(C)n2-c1cccc(C)c1	15µM*	?	8%	?	·
O=C(C[C@H]1C/C=C\C[C@H](NC(=O)OCC2c3ccccc3-c3ccccc32)C(=O)OC[C@@H]2CCCN2C1=O)NCCO	4.1µM*	·	-7%	5.8µM*	-8%
CCOc1cc(S(=O)(=O)N2CC=C(c3ccc(F)cc3)CC2)c(OCC)cc1-n1cnnn1	15µM*	?	1%	10µM*	2%
Cc1c(C(=O)Nc2ccc(F)c(F)c2)oc2ccc(S(=O)(=O)N(C)C3CCCCC3)cc12	18µM*	27%	5%	15µM*	·
O=[N+]([O-])c1ccc2c(c1)C(=Nc1ccccc1)c1ccccc1-2	2%	·	·	-2%	-6%
N#Cc1ccc(Oc2nc(Nc3ccc(F)cc3)nc(N3CCCC3)n2)cc1	?	-3%	6%	?	·
CC(C)n1cnnc1SCC(=O)NNC(=O)COc1ccc(Cl)cc1	7%	·	·	4%	3%
CCC(C)NC(=O)c1ccc(CSCc2ccc(Cl)cc2)o1 (stereo not given)	-25%	-1%	·	26µM*	-2%
CCn1cc(C(=O)NCCCN(C)c2ccccc2)c(=O)c2cc(S(=O)(=O)N(C)C)ccc21	16µM*	-5%	10%	?	5%
O=C(N/N=C\c1ccc2c(c1)OCO2)c1cncc(Br)c1	-6%	-1%	50µM*	-8%	-3%
COc1ccccc1NC(=O)/C(C#N)=C/C=C/c1ccco1	1.3µM*	13%	3%	1.2µM*	·
COC(C[C@H](O)[C@@H](C)[C@H](O)COCc1ccccc1)OC	-1%	-2%	0%	-15%	-4%
CCn1c(CN2CCC(C)CC2)nc2cc(NC(=O)c3cccc([N+](=O)[O-])c3)ccc21	15µM*	19%	1%	23µM*	·
SMILES	DT40 TDP1 CPT	miR-21 act	TDP1 inh	DT40 TDP1 no CPT	uPA generation
CCOc1ccccc1C(=O)NC(C(=O)Nc1cccnc1)C(C)C (stereo not given)	6%	-7%	8%	6%	-25%
COc1ccc(Cl)cc1NC(=O)CN(C)C(=O)c1cc(=O)c2ccccc2o1	-40%	·	2%	?	2%
CCC(=O)N1c2ccc(S(=O)(=O)CCC(=O)N3CCN(c4ccccc4F)CC3)cc2CC1C (stereo not given)	?	3%	·	16µM*	-4%
O=C(CSc1cn(CCNC(=O)c2ccccc2F)c2ccccc12)Nc1ccc2c(c1)OCCO2	23µM*	?	10%	16µM*	·
CCc1ccccc1S(=O)(=O)Cc1ccc(C(=O)NCCc2ccc(C)cc2)o1	?	24%	0%	29µM*	·
CCOc1cc(CN2CCCC(N3CCN(c4ccc(F)cc4)CC3)C2)ccc1OC (stereo not given)	16µM*	14%	·	?	?
O=c1[nH]c2ccc(Cl)cc2c(-c2ccccc2)c1N1CCOCC1	-22%	8%	8%	-6%	-4%
CS(=O)(=O)N(CC(=O)N1CCN(Cc2ccccc2)CC1)c1cccc([N+](=O)[O-])c1	-20%	4%	2%	-25%	-1%
Cc1ccc(-n2ncc3c(SCc4ccccn4)ncnc32)c(C)c1	?	9%	4%	16µM*	-10%
COc1ccccc1NC(=O)CN1CCN(c2ccccc2OC)CC1	-25%	-7%	·	?	-7%
C#CC[N+](C)(C)C(C#Cc1ccccc1)CC=C (stereo not given)	12µM*	-4%	2%	18µM*	-1%
CCOC(=O)CNc1nc(C(C)(C)C)nc2c1nnn2Cc1ccccc1Cl	?	-5%	2%	26µM*	·
CCc1ccc(-n2c(SCc3ccccc3C)nc3[nH]ncc3c2=O)cc1	?	3%	8%	21µM*	·
COc1ccc(CC(=O)c2c(O)cc(O)cc2O)cc1OC	-24%	-21%	6%	0%	·
CCOC(=O)N1CCN(C(=O)c2ccc(Cn3c(=S)[nH]c4cc5c(cc4c3=O)OCO5)cc2)CC1	23µM*	0%	7%	16µM*	·
CC(C)c1ccc(NC(=O)Cc2cn(C)c3ccccc23)cc1	-29%	-25%	3%	16µM*	2%
O=C(NCCN1CCC(n2c(=O)[nH]c3ccccc32)CC1)N1c2ccccc2Sc2ccccc21	?	·	·	16µM*	·
Cc1cccc(CNc2ccnc(-c3ccc(N(C)C)cc3)n2)c1	-107%	·	24%[56.1 µM]	12µM*	·
O=C(Nc1nc(-c2ccccn2)cs1)C1CCCC1	2.9µM*	-31%	9%	5.2µM*	-3%
CCC(=O)n1nc(-c2cccnc2)nc1NCc1ccc(OC)cc1	9%	-10%	8%	-15%	-2%
C=Cc1ccc(CSc2nc(-c3ccc(Cl)cc3)nc3c2Cc2c(CO)cnc(C)c2O3)cc1	8.2µM*	3%	-3%	23µM*	·
Cc1ccc(NS(=O)(=O)c2ccc3c(c2)C(C(C)C)C(=O)N3)cc1C (stereo not given)	?	-11%	3%	29µM*	·
CC1CCN(c2ccc3c(c2)S(=O)(=O)c2cccc(C(=O)NCc4ccc(F)cc4)c2C3=O)CC1	?	·	1%	?	2%
